In PubChem BioAssay (NCI):
“And” between values parts separate entries of the source, which are not always exact repeats. Identical values can stand only once. The panel holds about 79,000 compounds, 15% with a hit somewhere; the sample as a whole holds those more often. Cut-off read from the data, not from the text of the source: active = growth inhibition above about 70%; inactive = the rest.

How the values were obtained:
[1] = NCI Yeast Anticancer Drug Screen. Data for the rad50 strain (AID 155);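 note: 0% = growth of vehicle-only cultures of the same strain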; details: S. cerevisiae rad50 strain growth inhibition; at 50.0 µM; hits give high values
Outline: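 Readout: growth inhibition relative to vehicle-treated cultures. Compound exposure was carried out in a genetically defined yeast strain deficient in DNA damage repair.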

[2] = NCI Yeast Anticancer Drug Screen. Data for the mec2-1 strain (AID 157); details: S. cerevisiae mec2-1 strain, at 50.0 µM, hits give high values
Outline: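 Compounds were applied to mec2-1 yeast cells. Their growth was then compared with that of vehicle-treated cultures to give growth inhibition.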

[3] = NCI Yeast Anticancer Drug Screen. Data for the sgs1 mgt1 strain (AID 161);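 note: 0% = growth of cultures given vehicle only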; details: S. cerevisiae sgs1 mgt1 strain, at 50.0 µM, hits give high values
Outline: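 This yeast growth screen uses a strain with defined DNA-repair lesions; compound-treated growth is compared with vehicle-treated growth.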

[4] = NCI Yeast Anticancer Drug Screen. Data for the cln2 rad14 strain (AID 165);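 note: 0% = growth equal to vehicle treated cultures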; details: S. cerevisiae cln2 rad14 strain, at 50.0 µM, hits give high values
Outline: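 Strain: cln2 rad14 yeast, altered in cell cycle control and DNA damage repair. Read-out: growth inhibition vs vehicle.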

[5] = NCI Yeast Anticancer Drug Screen. Data for the bub3 strain (AID 167); details: S. cerevisiae bub3 mutant strain, at 50.0 µM, hits give high values
Outline: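 Readout: yeast growth inhibition, expressed relative to vehicle-only wells. The test organism is a mutant strain from a panel with lesions in DNA repair or checkpoint genes.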

[6] = NCI Yeast Anticancer Drug Screen. Data for the mlh1 rad18 strain (AID 175); details: S. cerevisiae mlh1 rad18 strain growth inhibition; at 50.0 µM; hits give high values
Outline: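 A repair-deficient yeast strain is exposed to test compound, and growth is scored relative to vehicle-treated controls.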

Measured: growth inhibition

COCCCNP(=O)(OC(C)C)OC(C)C
inactive: [1] 0.75% | [2] 0.85% | [3] 8.6% | [4] 5.8% | [5] 9.2% | [6] 14.8%

O=C(O)COc1ccccc1
inactive: [1] 10.9% and -7.6% | [2] 9.2% and 1.65% | [3] 5.8% and -36.2% | [4] -16.6% and 6.7% | [5] -10.2% and -17.4% | [6] -13.2% and -0.15%

CS/C([S-])=N/N=C(C)C.CS/C([S-])=N/N=C(C)C.[Pt+2]
inactive: [1] 9.1% | [2] 1.45% | [3] 0.7% | [4] -41.3% | [5] -0.8% | [6] -9.9%

FC(F)(F)c1ccc(Cl)c(NC2=NCCS2)c1
inactive: [1] 14.2% | [2] 24.8% | [3] 19.4% | [4] 11.2% | [5] 11% | [6] 20.2%

O.O.[NH-]C1(C(=O)O)CCCC1.[NH-]C1(C(=O)O)CCCC1.[Ni+2]
inactive: [1] -12% | [2] -15.9% | [3] -16.6% | [4] 19.4% | [5] -48.9% | [6] -17.4%

CNP1(NC)=NP(N(C)C)(N(C)C)=NP(N(C)C)(N(C)C)=N1
inactive: [1] -15.9% | [2] 0.45% | [3] -3% | [4] -19.4% | [5] 11.6% | [6] 13.2%

CCCCCCC(=O)O[C@H]1CC[C@H]2[C@@H]3CCC4C/C(=N/NC(=O)c5cccc6c(=O)c7ccccc7[nH]c56)C=C(C)[C@]4(C)[C@H]3CC[C@]12C (stereo partly specified)
inactive: [1] 3.1% | [2] -0.85% | [3] 16.6% | [4] 24.7% | [5] 8.45% | [6] -55.3%

O=C1C2CCN(CC2)C1Cn1cnc2c(Cl)ncnc21 (stereo unspecified)
inactive: [1] -3.9% | [2] 4.1% | [3] -4.35% | [4] -0.55% | [5] -2.55% | [6] -0.75%

C1OCN2CSCC12 (stereo unspecified)
inactive: [1] 4% | [2] 28.8% | [3] 30.4% | [4] 5.35% | [5] 27.9% | [6] 31.8%

C1CCC2[N-]CCCC2C1.C1CCC2[N-]CCCC2C1.O=[N+]([O-])O.O=[N+]([O-])O.[Cu+2] (stereo unspecified)
inactive: [1] 21.6% | [2] 21.6% | [3] 15.2% | [4] -19.2% | [5] -4.35% | [6] 25.1%

C/C=C/c1cc2n(c1)C(=O)c1cc(OC3OC(C)C(NC)C(C)(O)C3O)c(C)c(O)c1NC2O (stereo unspecified)
inactive: [1] 20.9% | [2] 1.1% | [3] 20.8% | [4] 2.75% | [5] 14.2% | [6] -47.4%
